Screening data (PubChem)
Abeta rescue – qHTS for compounds that reverse cellular toxicity of Amyloid beta (A-beta) peptide in yeast: Primary Screen; yeast expressing A-beta42, growth rescue, OD600, 48 h; response scale: 0% DMSO, 100% iron-clioquinol control; Potency, µM (top dose mostly 46.1 µM), usual class: activators; hit rate 0.063% among 410,000; AID 1347071, 2019; also: potency is read from the fitted curve at half-maximal effect; nearly all actives have a fitted effect of over 55% in size
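Yeast A-beta toxicity model in growth medium with pinned compounds, 48 h at 30 C; growth read as absorbance at 600 nm. Normalized to FeCl3/clioquinol equimolar mix (positive) and DMSO (negative).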
MmCpn inh – Inhibitors of TCP-1 ring complex (TRiC) of Methanococcus maripaludis (MmCpn): qHTS. purified Mm-Cpn ATPase, ADP Transcreener TR-FRET. hit rate 0.031% among 330,000. Chaperonin Mm-Cpn (Methanococcus maripaludis). AID 504842, 2011. Potency, µM (series often up to 76.9 µM), for inactives: at the highest dose activity, negative = inhibition, most hits filed as inhibitors; also: potency is read from the fitted curve at half-maximal effect; % is scaled to controls: 0 for no effect and ±100 for the full control effect; nearly all actives have a fitted effect of over 80% in size
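Inhibition of chaperonin ATP hydrolysis is measured as reduced ADP production, detected by competitive TR-FRET in which signal falls with ADP. Final enzyme 25 nM and ATP 10 uM, reacted 30 min at 37°C.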
aSyn yeast inh – qHTS of alpha-syn Inhibitors. Potency, µM (top dose mostly 46.1 µM), without a hit: at the top dose growth rescue (activation), actives largely listed as activators. hit rate 0.14% among 370,000. Yeast expressing alpha-synuclein, growth rescue, BacTiter-Glo, 24 h; also: potency is read from the fitted curve at half-maximal effect; % of control where 0% means no effect; nearly all actives have a fitted effect of over 65% in size
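Readout is rescue of growth in alpha-synuclein-expressing yeast, so inhibitors of toxicity appear as activators. Growth after 24 hr at 30 deg C in galactose medium is quantified by luminescence.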
FUS suppressor – qHTS for Suppressors of FUS Proteinopathy: Primary screen using FUS-linked yeast assay | AID 1347120, 2019 | hit rate 0.24% among 390,000 | Potency, µM (series often up to 76.6 µM), actives largely listed as activators | S. cerevisiae FUS-expressing, growth rescue, OD600, 24 h;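 also: potency is read from the fitted curve at half-maximal effect; plate controls were DMSO vehicle for no effect and reference control for full effect; nearly all actives have a fitted effect of over 55% in size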
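Yeast expressing FUS under galactose induction, OD 0.005 in 2% galactose medium; compounds in a dilution series, 24 h at 30C. Growth rescue by absorbance at 600 nm; CP55940 positive control, DMSO negative.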
TDP-43 yeast inh – qHTS of TDP-43 Inhibitors; TDP-43 expressing yeast growth rescue, BacTiter-Glo, 24 h; Potency, µM (doses to about 46.1 µM), without a hit: at the top dose growth rescue (activation), usual class: activators; hit rate 1.8% among 410,000; also: potency is read from the fitted curve at half-maximal effect; % of control where 0% means no effect; nearly all actives have a fitted effect of over 50% in size
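Yeast cells expressing TDP-43 under galactose induction are exposed to compounds for 24 hr at 30 deg C. BacTiter-Glo luminescence measures growth, so protective compounds score as activators.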
CCT chaperon mod – High-Throughput Screening for Modulators of Cytosolic Chaperonin Activity | purified chaperonin ATPase assay, HTRF ADP detection, 30 min | activity change, % (test concentration not listed), hits read low | hit rate 0.3% among 360,000; in the data active = activity change below about -30%; also: % is scaled to controls: 0 for no effect and ±100 for the full control effect
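TRiC (40 or 20 nM final, by batch activity) in 30 mM Tris pH 7.4, 100 mM KCl, 5 mM MgCl2, 1 mM DTT was treated with compound at 76 uM single dose, then 10 uM ATP, 30 min at 37 °C. ADP was read by HTRF Transcreener.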
The depositor's hits bear a star; i = inactive; ? = inconclusive; · = no result given; [ ] = another dose, or the depositor's remark. In the library only some 2.3% were active in any assay of this set; here they are far more common. Unless noted, calls follow the shape of the dose curve; as a rule, active = well fitted curve in the direction sought with a large enough effect; inconclusive = small, poorly fitted or top-dose-only effect, or another doubt; inactive = no such curve, though single readings can be large; an effect the other way counts as inactive or inconclusive.

SMILES | Abeta rescue | MmCpn inh | aSyn yeast inh | FUS suppressor | TDP-43 yeast inh | CCT chaperon mod
COC1=C(Nc2ccc(C)cc2)C(=O)c2ccccc2C1=O | i | -1% | -16% | · | 10µM* | -2
Cc1cccc(/C(N)=N/OC(=O)c2cccc3ccccc23)c1 | · | 0% | · | · | · | ·
Cc1noc(C)c1COc1ccccc1C(=O)N1CCN(S(=O)(=O)c2cccc([N+](=O)[O-])c2)CC1 | i | -1% | 7% | · | 10% | -57*
CCc1nnc(NC(=O)[C@@H](NC(=O)c2ccc(C(C)(C)C)cc2)C(C)C)s1 | i | -1% | 11% | 28µM* | -17% | 2
COc1ccc(C2CC(O)(c3ccccc3)Oc3cc(OC)ccc32)cc1 (configuration not stated) | i | 0% | ? | i | 20µM* | 2
O=C(Nc1ccc2c(c1)OCCO2)C1CC1c1ccccc1 (configuration not stated) | ? | -1% | -20% | · | 25µM* | -5
CCN1CCCC1CNC(=O)C(=O)NCCc1ccc(OC)c(OC)c1 (configuration not stated) | i | -1% | -1% | i | -2% | -34*
Cc1nn(CC(=O)N2CCc3ccccc3C2)c(C)c1Cl | i | 4% | 0% | i | 0% | -80*
C[C@@H]1CC(=O)NN=C1c1ccc(NN=C(C#N)C#N)cc1 | · | · | · | i | · | ·
COc1ccc(S(=O)(=O)Nc2ccc3oc4c(c3c2)CCCC4)cc1 | i | · | · | i | 35µM* | ·
COc1cccc(NC(=O)CN(C)CC(=O)Nc2ccc(Cl)cc2[N+](=O)[O-])c1 | i | -2% | 7% | i | 18µM* | 0
CC(C)C(NS(=O)(=O)c1ccc2c(c1)oc(=O)n2C)C(=O)NCc1ccccc1 (configuration not stated) | i | · | · | i | 5% | ·
CCOC(=O)c1c(NC(=O)c2ccc(S(=O)(=O)N3CCC(C)CC3)cc2)sc2c1CCN(C)C2 | i | · | · | ? | -18% | ·
CCCCCCCc1nn2c(=O)cc(O)nc2s1 | i | -2% | -4% | i | -25% | -1
Cc1ccc(C=Nn2c(-c3n[nH]c4c3CCC4)n[nH]c2=S)s1 | · | · | · | i | · | ·
O=C(CCCN1C(=O)/C(=C/c2ccccc2Cl)SC1=S)Nc1ccccn1 | i | -1% | 14% | i | 6% | 0
O=C(NC(=S)NCc1ccccc1)c1cccs1 | ? | 1% | -13% | i | 13µM* | 0
CCOc1ccccc1NC(=O)Cn1ncc2c([nH]c3ccccc32)c1=O | i | · | · | i | 7% | ·
COc1ccc(Nc2cc(C(=O)NCCCN3CCN(c4ccc(OC)cc4)CC3)c3ccccc3n2)cc1 | i | · | · | i | 14% | ·
Cc1nc2ccc(C(=O)OC(C)C(=O)c3c(C)[nH]c4ccccc34)cc2nc1C (configuration not stated) | · | · | -8% | · | · | ·
Cc1cc2n(n1)C(c1ccsc1)Nc1ccccc1-2 (configuration not stated) | i | ? | -20% | i | 8.9µM* | -4
COc1ccc(C(=O)/C=C/C(=O)N(CC(=O)NC2CCCCC2)Cc2cccs2)c(O)c1 | i | ? | 2% | ? | 20µM* | -1
Cc1ccsc1C=Nn1c(-c2n[nH]c3c2CCC3)n[nH]c1=S | · | · | · | i | · | ·
O=S(=O)(c1cccc(NC(=S)Nc2ccc(Br)cc2Cl)c1)N1CCOCC1 | i | 1% | -1% | ? | 2% | -63*
COc1ccccc1-c1sc2ccccc2c1-c1ccc(OCCN2CCOCC2)cc1 | i | 40µM* | -38% | ? | 20% | 0
SMILES | Abeta rescue | MmCpn inh | aSyn yeast inh | FUS suppressor | TDP-43 yeast inh | CCT chaperon mod
CCSc1nnc(NC(=O)C2Cc3ccccc3CN2S(=O)(=O)CC)s1 (configuration not stated) | i | -2% | 3% | 3.5µM* | 3% | -3
CCNC(=O)n1nccc1C(C)Oc1ccc(Cl)cc1 (configuration not stated) | i | 0% | -12% | i | 11µM* | -1
S=c1[nH]nc2ccc3ccccc3n12 | i | · | 0% | i | 13µM* | 2
COc1cccc(Cn2c(=O)n(Cc3ccco3)c(=O)c3oc4ccccc4c32)c1 | i | · | · | i | -5% | ·
CCCOc1nccc2c1n(C)c(=O)n2C | · | · | · | i | · | ·
Cc1c(C(=O)Nc2ccc3c(c2)OCCO3)sc2ncnc(N3CCCCC3C)c12 (configuration not stated) | i | -2% | 5% | i | 16µM* | -1
O=C(CNC(=O)c1cccc(F)c1)OCCOc1cccc(Cl)c1 | i | 0% | 8% | i | 13µM* | 1
CCN(CC)C(=O)CC[C@H]1CC[C@]2(CCCN(Cc3ccncc3)C2)O1 | · | · | · | i | · | ·
Brc1cccc[n+]1Cc1ccc(C[n+]2ccccc2Br)cc1 | · | · | 1% | · | · | ·
Cc1cccc(-c2cccc3c4c([nH]c23)[C@@H]2C[C@H](N(C)C(=O)c3ccccc3F)[C@H]([C@H](C)O)CN2CC4)c1 | · | · | · | i | · | ·
CCO/C=C1/C(=O)N(C)C(=O)c2cc(OC)ccc21 | i | 0% | 2% | i | 13µM* | -5
Cc1ccc(NC(=O)C2CCCN2S(=O)(=O)c2ccc3nc(-c4ccccc4)[nH]c3c2)cc1F (configuration not stated) | i | · | · | i | 10% | ·
COc1cc(-c2nnc(-c3ccccc3)o2)cc(OC)c1OC | i | -1% | -11% | i | 18% | 3
Cc1ccc(-c2cc(O)cc3sc(=O)oc23)cc1C | · | 3% | -18% | i | 11µM* | -1
COc1ccc2c3c([nH]c2c1)C1=NCC[C@]12c1ccccc1N=CN2CC3 | · | · | · | i | · | ·
Clc1ccc(/C=C/c2ccncc2)cc1Cl | · | · | 6% | · | · | ·
C[N+]1(CC(=O)c2c3ccccc3cc3ccccc23)CCOCC1 | · | · | 3% | · | · | ·
CC1(C)CC(=O)N(CC(=O)N2CCN(c3cccc(Cl)c3Cl)CC2)c2ccccc2S1(=O)=O | · | · | · | i | · | ·
Cc1ccc(N=Cc2ccc[nH]2)c(O)c1 | i | 1% | -2% | 35µM* | -23% | 0
CCC(C)(C)C(=O)N1CCC(C(=O)NC2CCCc3ccccc32)CC1 (configuration not stated) | · | · | · | i | · | ·
